Source: PubChem BioAssay (The Scripps Research Institute Molecular Screening Center)
In the library only some 4.8% were active in any assay of this set; here they are far more common.
ssDAF12 agonist = activators of S. stercoralis DAF-12 nuclear receptor | HEK293 ssDAF-12/GRIP1 lit1-tk-luc reporter, luminescence; % of 3 µM dafachronic acid response | activation, % at 6.8 µM | hit rate 1% among 370,000;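 active means activation above the mean over all tested compounds plus 3 SD, cut at about 0.9% in these data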;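 further: 0% = DMSO-only wells and 100% = 3 µM delta7-dafachronic acid wells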
DAX1 inh-1 = inhibitors of DAX1 repression of SF-1 activated StAR promoter | HEK293T StAR-luciferase reporter, SF-1/DAX-1 repression relief | inhibition, % at 6.8 µM | hit rate 1.1% among 370,000;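 active means inhibition above the mean over all tested compounds plus 3 SD, cut at about 3.6% in these data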;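 further: 0% = DAX-1 cells with DMSO and 100% = cells lacking DAX-1 with DMSO; higher inhibition means more luminescence from relief of DAX-1 repression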
hgDAF12 agonist = hgDAF-12 agonism, primary luciferase screen; HEK293 GAL4-hgDAF12 UAS-luciferase reporter, agonist luminescence; normalized to butyrate control; activation, % at 6.8 µM; hit rate 1.8% among 370,000; AID 687014;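 active means activation above a cutoff set at the mean of all screened compounds plus 3 SD, cut at about 10% in these data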;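 further: 0% = DMSO wells and 100% = sodium butyrate wells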
SMARCA2 act = activators of SMARCA2 function; hit rate 1% among 370,000; activation, % at 9.1 µM; MG213 cells, MMTV-luciferase reporter, dexamethasone, overnight; in the data active means activation above about 7.8%;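 further: 0% = vehicle wells and 100% = reference activator wells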
hcDAF12 agonist = H. contortus DAF-12 activation, primary screen; AID 652067; hit rate 1.4% among 370,000; activation, % at 6.8 µM; HEK293 hcDAF-12 lit1-tk-luc reporter, luminescence; 0% DMSO, 100% Δ7-dafachronic acid;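 active means activation above the mean of all tested compounds plus 3 SD, cut at about 5.5% in these data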;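 further: 100% = response to 3 µM Δ7-dafachronic acid high control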
DAX1 inh-2 = inhibitors of human orphan nuclear receptor DAX1 (NR0B1) | P51843 | HEK293 Gal4-DAX1 luciferase reporter, luminescence | inhibition, % at 6.75 µM | hit rate 0.99% among 340,000 | AID 504766;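 active means inhibition above the mean over all tested compounds plus 3 SD, cut at about 4.2% in these data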;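 further: 0% = DAX1-transfected cells with DMSO and 100% = empty-vector control cells with DMSO; inhibition shows as a rise in luminescence from relieved DAX1 repression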
Target sequence (P51843 207-470 limits assumed): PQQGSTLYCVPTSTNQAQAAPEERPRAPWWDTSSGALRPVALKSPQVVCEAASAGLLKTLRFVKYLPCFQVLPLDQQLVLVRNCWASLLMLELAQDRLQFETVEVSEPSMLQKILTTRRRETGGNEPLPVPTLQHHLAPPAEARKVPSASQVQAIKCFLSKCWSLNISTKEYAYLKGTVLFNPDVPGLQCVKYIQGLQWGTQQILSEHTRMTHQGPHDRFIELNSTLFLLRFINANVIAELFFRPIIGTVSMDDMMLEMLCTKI
DAX1 conf = NR0B1 (human) inhibition, confirmation. shares compounds with DAX1 inh-1. HEK293T StAR-promoter luciferase reporter, SF-1/DAX-1 repression. inhibition, % at 6.8 µM. hit rate 87% among 2,400. AID 652134;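 active means inhibition above the average of every tested compound plus 3 SD, cut at about 3.8% in these data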;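 further: 0% = DAX-1 cells with DMSO and 100% = no DAX-1 control cells with DMSO; active compounds raise luminescence by relieving repression of the StAR reporter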
SF1 mutant ctr = nonselective inhibitor or artifact in SF-1 mutant DAX1 counter-screen. shares compounds with DAX1 inh-1. AID 652136. HEK293 StAR-luciferase, SF-1 AF2 mutant, luminescence. inhibition, % at 6.8 µM. hit rate 78% among 2,400;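 active means inhibition above the mean of all tested compounds plus 3 SD, cut at about 3% in these data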;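 further: 0% = DAX-1 transfected cells with DMSO and 100% = cells without DAX-1 with DMSO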
* hit, by the source's call; nt = no result shown.

SMILES | ssDAF12 agonist | DAX1 inh-1 | hgDAF12 agonist | SMARCA2 act | hcDAF12 agonist | DAX1 inh-2 | DAX1 conf | SF1 mutant ctr
COc1cc2nn(-c3ccccc3N)nc2cc1OC | 0 | 4.7* | 11* | 0 | 3 | 3 | 6.7* | 4.8*
COc1cc(/C=C2/C(=N)N3N=C(CC(=O)N4CCOCC4)SC3=NC2=O)ccc1OCc1ccc(F)cc1 | 0 | 3.8* | 9 | 0 | 3 | 1 | nt | nt
CC1CCN(C(=O)CNC(=O)c2ccc(Br)o2)CC1 | 0 | 4.9* | 9 | 3 | 5 | 2 | 3 | 2
O=[N+]([O-])c1cccc(-c2nc(-c3cccs3)c(-c3cccs3)[nH]2)c1 | -1 | -2 | -3 | -3 | -3 | 0 | nt | nt
CC(C)(C)c1ccc(CC(=O)N2CCC2(C)C(=O)NS(=O)(=O)c2cccc(F)c2)cc1 (centres undefined) | -1 | 0 | 4 | -2 | 0 | nt | nt | nt
O=C(CSc1ncn[nH]1)c1ccc(OC(F)F)cc1 | -2 | 0 | 3 | 5 | -1 | 0 | nt | nt
Cc1occc1C(=O)Nc1ccc(S(N)(=O)=O)cc1 | -2 | 1 | -1 | -1 | -1 | 5.6* | nt | nt
O=S(=O)(c1cccs1)N1CN(Cc2ccc(Cl)cc2)c2nc3ccccc3nc21 | -1 | 1 | 4 | -1 | 1 | 0 | nt | nt
COc1ccc2cc(CCNC(=O)c3ccco3)c(=O)[nH]c2c1 | 0 | 6.0* | 11* | 3 | 5 | 1 | 9.4* | 5.8*
COc1ccccc1C(=O)Nc1nnc(SCC(=O)NCC2CCCO2)s1 (centres undefined) | -1 | 10* | 11* | 2 | 5 | 1 | 9.6* | 9.2*
CCOC(=O)N1CCN(C(=O)c2ccc3oc(CCCc4ccccc4)nc3c2)CC1 | -1 | 5.2* | 8 | 5 | 3 | 2 | 6.0* | 2
O=C(Nc1cccc(Cl)c1)N1CCc2ccccc2C1 | 0 | 1 | 10 | 1 | 1 | 2 | nt | nt
Cn1ccnc1SCC(=O)Nc1ccc(SC(F)F)cc1 | 0 | 6.2* | 5 | 2 | 2 | 1 | 8.4* | 5.3*
O=C(CCN1C(=O)/C(=C\C=C\c2ccccc2)SC1=S)Nc1cccc(C(=O)O)c1 | -1 | 4.9* | 2 | 4 | 0 | 2 | 6.2* | 2
CC(C)(C)c1csc(NC(=O)C2COc3ccccc3O2)n1 (centres undefined) | -1 | 5.0* | 10 | 4 | 1 | 1 | 2 | 3
COc1ccc2c(c1)CC(C)C/C2=N\NC(=O)c1ccco1 (centres undefined) | 0 | 3 | 10 | 3 | 3 | 2 | nt | nt
NC(=O)CC(NC(=O)Cc1ccc(Cl)cc1)c1ccc(NC2CCCCC2)c([N+](=O)[O-])c1 (centres undefined) | -2 | 0 | -1 | 0 | 0 | 0 | nt | nt
O=C(CSc1nnc(-c2ccc(F)cc2)o1)N1CCCCC1 | 0 | 2 | 8 | 1 | 2 | 0 | nt | nt
CCOC(=O)C(=CNc1cccc(N)n1)C(=O)OCC | -2 | -1 | -2 | -1 | -2 | 2 | nt | nt
CC(C)(C)c1ccc(-c2nnc(SCC(=O)NCC3CCCO3)n2N)cc1 (centres undefined) | -1 | 6.5* | -1 | 0 | 1 | 1 | 3 | 1
O=C(/C=C/c1ccco1)Nc1nnc(-c2ccco2)s1 | 0 | 1 | 3 | 3 | 0 | 1 | nt | nt
COc1ccc(NC(=O)c2ccccc2NC(=O)C2CC=CCC2C(=O)O)cc1 (centres undefined) | 0 | 5.6* | 12* | 2 | 3 | 2 | 4.0* | 3.4*
Cc1ccc2c(c1)-c1nc3ccccc3cc1C2=NC1CCCCC1 | 1.6* | 4.8* | 19* | 9.5* | 13* | 4 | 4.0* | 2
CCN(C[C@H]1N[C@@](Cc2ccccc2)(C(=O)OC)[C@H]2C(=O)N(Cc3ccccc3)C(=O)[C@@H]12)S(=O)(=O)c1ccccc1 | -1 | 0 | 1 | -2 | 2 | -1 | nt | nt
C=C(C)CSC1=C(C#N)C(c2ccsc2)CC(=O)N1 (centres undefined) | -1 | 0 | 1 | -2 | 0 | 2 | nt | nt
Cc1ccc2occ(/C=N/NC(=O)[C@@H](N)Cc3ccccc3)c(=O)c2c1 | -1 | 0 | 4 | -4 | 0 | 5.3* | nt | nt
